Rows were chosen to be rich in hits. Some 4.6% of all compounds tested hit in one or more screens of this group.
D1 agonist – activates the human D1 dopamine receptor | P21728 | 360,000 tested, 1% active | AID 504660 | activation, % at 2 µM | HEK293 T-REx D1 cells, calcium flux, agonist mode
Target sequence (P21728 whole entry, looked up): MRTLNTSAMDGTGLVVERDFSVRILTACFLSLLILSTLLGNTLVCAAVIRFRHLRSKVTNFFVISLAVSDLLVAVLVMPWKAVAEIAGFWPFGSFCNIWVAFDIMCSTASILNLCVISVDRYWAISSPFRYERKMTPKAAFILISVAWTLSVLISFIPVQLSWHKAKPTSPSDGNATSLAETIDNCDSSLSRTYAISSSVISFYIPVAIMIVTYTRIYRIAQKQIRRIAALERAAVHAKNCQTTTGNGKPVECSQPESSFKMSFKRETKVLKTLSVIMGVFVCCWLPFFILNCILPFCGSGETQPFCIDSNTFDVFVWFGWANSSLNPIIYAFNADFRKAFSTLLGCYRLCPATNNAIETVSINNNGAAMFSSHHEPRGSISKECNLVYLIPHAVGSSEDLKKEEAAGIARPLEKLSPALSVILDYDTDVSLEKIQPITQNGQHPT
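Tetracycline-induced HEK293 TREx D1 cells, force-coupled to calcium signalling, were dye-loaded with a no-wash calcium kit. Compound was pin-added after a 10 s baseline. Fluorescence was read kinetically at 1 cycle/s for 180 s, with calcium rises flagged as agonism.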
TRHR enhancer – allosterically enhances the human TRH receptor; TRHR cells, fluo-8 calcium fluorescence, EC20 TRH enhancement; enhancement, % at 2 µM; 360,000 tested, 0.66% active; AID 493056; in the data active means enhancement above about 30%
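TRHR-expressing cells loaded with fluo-8 calcium dye were read kinetically (ex 480/em 530) during compound addition, then stimulated with an EC20 of TRH (10 nM final). Enhancement of the Gq-mediated intracellular calcium response was scored.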
D1 antag – antagonists of human D1 dopamine receptor | P21728 | HEK293 TREx D1 cells, calcium flux, dopamine EC80; active compounds read low | activity change, negative = inhibition, % at 10 µM | 360,000 tested, 3.2% active | AID 504652; in the data active means activity change below about -30%
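Using tetracycline-induced force-coupled D1 Hek293 cells and a calcium dye, signals were followed for 180 s after compound, then for 180 s after EC80 dopamine, to detect inhibitors.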
TRHR ag – activates the human TRH receptor; P34981; 360,000 tested, 0.18% active; activation, % at 2 µM; TRHR cells, calcium flux fluo-8, FDSS agonist mode
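In this calcium-flux screen, cells bearing human TRHR are dye-loaded with fluo-8, baselined for 10 cycles, then exposed to library compounds; positive kinetic calcium responses during the agonist phase mark hits, with TRH as control.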
D1 potentiator – potentiators of human D1 dopamine receptor. AID 504651. potentiation, % at 10 µM. HEK293 TREx D1 cells, calcium flux, dopamine EC20 potentiation. 360,000 tested, 0.036% active. P21728; in the data active means potentiation above about 30%
Numbers stand for hits; i = inactive; nt = no result shown; ! = not confirmed by another sample. Unless noted, no stated cut-off is given here; in the data, active means activation above about 30%; inactive means the rest.

SMILES	D1 agonist	TRHR enhancer	D1 antag	TRHR ag	D1 potentiator
CCC1=Nc2cc(C(=O)NCc3ccc(C)cc3)ccc2Sc2ccc(C)cc21	i	i	i	i	i
CCOCCCNC(=O)NC(CCC(C)C)c1c(-n2cccc2)sc2c1CCN(C)C2 (stereo not given)	i	i	i	i	i
CCOC(=O)CCCCC(=O)c1[nH]c(=O)[nH]c1CSc1nnc2c3cc(Br)ccc3n(C)c2n1	i	i	-33.3	i	i
O=C(Cn1c(=O)c2ccccc2n(CC(=O)Nc2ccc(F)cc2F)c1=O)NCCc1ccccc1	i	i	i	i	i
CC1CCN(S(=O)(=O)c2cn(CC(=O)Nc3ccc(F)c(Cl)c3)c(=O)c3ccccc23)CC1	i	i	i	i	i
COc1ccc2cc(C(=O)/C=C/c3cc(OC)c(O)c(OC)c3)ccc2c1	i	i	i	i	i
Cn1ccc2cc(-c3ccc4ncnc(NCc5cccnc5)c4c3)ccc21	i	i	i	i	i
CCOC(=O)c1c(-c2cccs2)csc1NC(=O)C(C)(C)C	34	i	i	i	i
CCc1ccc(OC2=NS(=O)(=O)c3ccccc32)cc1	i	i	nt	i	i
O=C(COC(=O)C12CC3CC(CC(O)(C3)C1)C2)NCc1ccco1	i	i	i	i	i
CCOC(=O)C(NC(=O)c1ccccc1)(OCc1ccc(F)cc1)C(F)(F)F (stereo not given)	i	i	i	i	i
COc1ccc(CNC(=O)Cn2c(=O)oc3cc(S(=O)(=O)N4CCCCCC4)ccc32)cc1	i	i	i	i	i
CCCC/C(=N\NC(=O)c1ccc(Br)o1)c1ccccc1	i	i	-66.1	i	i
CS(=O)(=O)N(CC(=O)NCCSCc1ccccc1)c1cc(C(F)(F)F)ccc1Cl	i	i	i	i	i
O=c1cc(-c2ccccc2Cl)oc2c(NS(=O)(=O)c3cc(Cl)cc(Cl)c3O)ccc(O)c12	82	i	-52	i	i
CCOc1ccc(-c2oc3cc(Cl)ccc3c(=O)c2O)cc1OC	96	i	i	78	i
N#C/C(=C/c1ccc(-c2ccccc2)o1)c1nc(-c2cccs2)cs1	215	i	i	68	i
Cc1ccc(CNc2ccc(S(=O)(=O)N3CCOCC3)cc2[N+](=O)[O-])cc1	i	i	-57	i	i
CCOc1ccccc1NC(=O)Cn1c(=O)oc2cc(S(=O)(=O)NCc3ccccc3)ccc21	i	i	-39	i	i
COc1ccc(CN2CCC(Oc3cc(C(=O)NC4CC4)ccc3OC)CC2)c(O)c1	i	i	-77	i	i
O=C(NCCCN1CCOCC1)c1cc(-c2ccc(Cl)c(Cl)c2)on1	i	i	-32.8	i	i
CCN1CCN(CCNC(=O)c2ccc3nc(-c4cccc(C)c4)c(-c4cccc(C)c4)nc3c2)CC1	63	i	i	i	i
CC(=O)c1c(C)n(-c2ccccc2)c2ccc(O)cc12	i	i	-38.1	i	i
Fc1ccc(-c2nc(-c3cccs3)c(-c3cccs3)[nH]2)cc1	i	i	i	i	i
O=C(NCc1nnc(SCC(=O)N2CCCC2)o1)c1c(F)cccc1F	i	i	i	i	i
SMILES	D1 agonist	TRHR enhancer	D1 antag	TRHR ag	D1 potentiator
Cc1ccc(NS(=O)(=O)c2ccc3c(c2)oc(=O)n3C)cc1	i	i	i	i	i
O=C(Nc1c2c(nn1-c1ccc(Cl)cc1)CS(=O)(=O)C2)c1ccc(Br)cc1	i	i	-32	i	i
CCOC(=O)c1cc(-c2ccccc2)n(CC(=O)Nc2ccc(OC)cc2OC)c1C	i	i	i	i	i
CCCCN1CC(O)=C(c2nc(-c3ccc(Cl)cc3)cs2)C1=N	i	i	i	i	i
Cc1nc(-c2ccc(C)c(N3CCN(C(=O)Nc4cccc(Cl)c4C)CC3)c2)no1	i	i	i	i	i
COc1ccc(OC)c(NC(=O)N2CCCC(C(=O)c3ccccc3OC)C2)c1 (stereo not given)	i	i	-36.3	i	i
O=C(CN1C(=O)COc2ccc(Cl)cc21)Nc1cccc(C(=O)O)c1	i	i	i	i	i
Cc1cc2c(s1)c1cnn(Cc3c(F)cccc3C(F)(F)F)c(=O)c1n2C	i	i	i	i	i
FC(F)(F)c1cccc(Cn2nnnc2-c2ccc(Cl)cc2)c1	i	i	-39	i	i
O=C(CNC(=O)c1ccc(F)cc1)OCc1cc(=O)n2ccsc2n1	i	i	i	i	i
COC(=O)c1cccc(NC(=O)c2nn(C)c(=O)c3ccccc23)c1	i	40	i	i	i
COc1ccccc1Oc1ccc2c(c1)C(=O)N(c1cccc3ncccc13)C2=O	i	i	-34.5	i	i
CC(C(=O)Nc1ccc(OC(F)(F)F)cc1)N1Cc2ccccc2C1=O (stereo not given)	i	i	i	i	i
Cn1c(C(=O)N2CCCc3ccccc32)cc2sccc21	44.5	i	i	i	i
Cc1ccc(Cn2nnc3c(=O)n(CC(=O)OCc4ccccc4)cnc32)cc1	i	i	-33	i	i
O=C1CCCC2=C1C(c1ccc(O)cc1)c1c(ccc3ccccc13)N2 (stereo not given)	i	i	-53	i	i
CCOc1ccc(C(=O)CCC(=O)Nc2ccc(C)c(S(=O)(=O)N3CCCCC3)c2)cc1	i	i	i	i	i
Cc1nn(C(C)C(=O)NCC2CCCO2)c(=O)c2c1sc1ccccc12 (stereo not given)	i	i	i	i	i
CCC(Sc1nc2cc(OC)c(OC)cc2c(=O)n1CCc1ccc(Cl)cc1)C(=O)NCCOC (stereo not given)	i	i	i	i	i
Cc1ccccc1NC(=O)Nc1ccccc1C(=O)NCc1ccccc1	i	i	i	i	i
CCn1c2ccccc2c2cc(CN3CCN(Cc4ccc(Cl)cc4)CC3)ccc21	i	i	i	i	i
O=[N+]([O-])c1ccc(N/N=C/c2sc(N3CCOCC3)nc2-c2ccccc2)c(S(=O)(=O)Nc2ccc(Cl)cc2)c1	62	i	-35	i	i
CC(C)CNC(=O)CN1C(=O)NC2(CCCc3ccccc32)C1=O (stereo not given)	i	30.7	i	i	i
Cc1noc2ncnc(N3CCN(c4cccc(Cl)c4)CC3)c12	i	i	-34	i	i
CCOc1ccccc1NC(=O)CSc1nnc2[nH]c(=O)cc(-c3ccccc3)n12	i	i	nt	i	i
SMILES	D1 agonist	TRHR enhancer	D1 antag	TRHR ag	D1 potentiator
O=C(c1ccc(Br)s1)N1CCN(Cc2ccc3c(c2)OCO3)CC1	i	i	-34.9	i	i
CCN1C(=O)/C(=C/C=C2/CCCN2C)OC1=S	30	i	i	i	i
Cc1cc(C(=O)C(C)OC(=O)C2=NNC(=O)CC2)c(C)n1-c1ccc(OC(F)F)cc1 (stereo not given)	i	i	i	i	i
COC(=O)c1ccc([C@H]2Nc3ccc(S(=O)(=O)Nc4cccc(C)c4)cc3[C@H]3C=CC[C@H]32)cc1	i	i	-85	i	i
CCc1ccc(/C=N/n2c(COc3ccccc3)n[nH]c2=S)cc1	61	i	i	i	i
CCN1C(=S)SC(=O)C1=C1C=C(C)N(CCOC)C(C)=C1	45	i	i	i	i
O=C(Nc1nccs1)c1ccc2c(c1)C(=O)N(Cc1cccnc1)C2=O	i	i	i	i	i
